# From article PMC5540273 (PLoS ONE, 2017)
# Like-named read-outs stand apart in the source and are kept apart here.
# Assays:
# FGFR1 = conditions: concentration: 1 μM, replicates: in singlicate; n = 1
# FGFR2 = conditions: concentration: 1 μM, replicates: in singlicate; n = 1
# FGFR3 = conditions: concentration: 1 μM, replicates: in singlicate; n = 1
# FGFR4 = conditions: concentration: 1 μM, replicates: in singlicate; n = 1
# FGR = conditions: concentration: 1 μM, replicates: in singlicate; n = 1
# FLT1 = conditions: concentration: 1 μM, replicates: in singlicate; n = 1
# FLT3-autoinhibited = conditions: concentration: 1 μM, replicates: in singlicate; n = 1
# FLT3 = conditions: concentration: 1 μM, replicates: in singlicate; n = 1
# FLT4 = conditions: concentration: 1 μM, replicates: in singlicate; n = 1
# FRK = conditions: concentration: 1 μM, replicates: in singlicate; n = 1
# FYN = conditions: concentration: 1 μM, replicates: in singlicate; n = 1
# GAK = conditions: concentration: 1 μM, replicates: in singlicate; n = 1
# GCN2(Kin.Dom.2,S808G) = system: T1, GCN2(Kin.Dom.2,S808G); conditions: concentration: 1 μM, replicates: in singlicate; n = 1
# T1 construct: gene EIF2AK4
# GRK1 = conditions: concentration: 1 μM, replicates: in singlicate; n = 1
# GRK2 = system: T2, GRK2; conditions: concentration: 1 μM, replicates: in singlicate; n = 1
# T2 construct: gene ADRBK1
# GRK3 = system: T3, GRK3; conditions: concentration: 1 μM, replicates: in singlicate; n = 1
# T3 construct: gene ADRBK2
# GRK4 = conditions: concentration: 1 μM, replicates: in singlicate; n = 1
# GRK7 = conditions: concentration: 1 μM, replicates: in singlicate; n = 1
# GSK3A = conditions: concentration: 1 μM, replicates: in singlicate; n = 1
# GSK3B = conditions: n = 1
# [1] = concentration: 1 μM, replicates: in singlicate
# 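Note: KINOMEscan kinase panel screen.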
smiles,measurement,setting,value
O=C(Nc1n[nH]c2nc(-c3ccccc3)ccc12)C1CC1 [SB-708999],%Inh,FGFR1,0%
same,%Inh,FGFR2,33%
same,%Inh,FGFR3,26%
same,%Inh,FGFR4,12%
same,%Inh,FGR,9%
same,%Inh,FLT1,11%
same,%Inh,FLT3-autoinhibited,0%
same,%Inh,FLT3,42%
same,%Inh,FLT4,4%
same,%Inh,FRK,5%
same,%Inh,FYN,0%
same,%Inh,GAK,17%
same,%Inh,"GCN2(Kin.Dom.2,S808G)",0%
same,%Inh,GRK1,10%
same,%Inh,GRK2,0%
same,%Inh,GRK3,28%
same,%Inh,GRK4,9%
same,%Inh,GRK7,0%
same,%Inh,GSK3A,77%
same,%Inh,GSK3B; 1 µM,12%
Cl.Cl.NC(CNC(=O)c1cc(Br)c(-c2ccnc3[nH]ccc23)s1)c1ccccc1 (centres unmarked) [GSK1322949],%Inh,FGFR1,45%
same,%Inh,FGFR2,39%
same,%Inh,FGFR3,26%
same,%Inh,FGFR4,29%
same,%Inh,FGR,14%
same,%Inh,FLT1,64%
same,%Inh,FLT3-autoinhibited,1%
same,%Inh,FLT3,90.9%
same,%Inh,FLT4,17%
same,%Inh,FRK,0%
same,%Inh,FYN,17%
same,%Inh,GAK,85%
same,%Inh,"GCN2(Kin.Dom.2,S808G)",0%
same,%Inh,GRK1,3%
same,%Inh,GRK2,39%
same,%Inh,GRK3,70%
same,%Inh,GRK4,76%
same,%Inh,GRK7,75%
same,%Inh,GSK3A,0%
same,%Inh,GSK3B; [1],3%
CN(C)CCNS(=O)(=O)c1ccc(-c2ccnc3[nH]ccc23)cc1 [GSK977620],%Inh,FGFR1,33%
same,%Inh,FGFR2,9%
same,%Inh,FGFR3,5%
same,%Inh,FGFR4,0%
same,%Inh,FGR,4%
same,%Inh,FLT1,38%
same,%Inh,FLT3-autoinhibited,11%
same,%Inh,FLT3,65%
same,%Inh,FLT4,15%
same,%Inh,FRK,6%
same,%Inh,FYN,18%
same,%Inh,GAK,1%
same,%Inh,"GCN2(Kin.Dom.2,S808G)",14%
same,%Inh,GRK1,71%
same,%Inh,GRK2,0%
same,%Inh,GRK3,72%
same,%Inh,GRK4,0%
same,%Inh,GRK7,86%
same,%Inh,GSK3A,0%
same,%Inh,GSK3B; [1],11%
O=C(O)C(F)(F)F.O=c1[nH]ccc2nc(N[C@@H]3CCNC3)nc(Nc3ccc4c(c3)S(=O)(=O)CC4)c12 [GSK2181306],%Inh,FGFR1,4%
same,%Inh,FGFR2,33%
same,%Inh,FGFR3,21%
same,%Inh,FGFR4,0%
same,%Inh,FGR,45%
same,%Inh,FLT1,32%
same,%Inh,FLT3-autoinhibited,79%
same,%Inh,FLT3,61%
same,%Inh,FLT4,42%
same,%Inh,FRK,26%
same,%Inh,FYN,43%
same,%Inh,GAK,76%
same,%Inh,"GCN2(Kin.Dom.2,S808G)",97.3%
same,%Inh,GRK1,95.2%
same,%Inh,GRK2,49%
same,%Inh,GRK3,60%
same,%Inh,GRK4,88%
same,%Inh,GRK7,65%
same,%Inh,GSK3A,97.8%
same,%Inh,GSK3B; [1],92.1%
COc1cccc(-c2nc(-c3ccccc3)[nH]c2-c2ccncc2)c1 [SB-610250],%Inh,FGFR1,0%
same,%Inh,FGFR2,0%
same,%Inh,FGFR3,0%
same,%Inh,FGFR4,5%
same,%Inh,FGR,14%
same,%Inh,FLT1,32%
same,%Inh,FLT3-autoinhibited,5%
same,%Inh,FLT3,0%
same,%Inh,FLT4,7%
same,%Inh,FRK,28%
same,%Inh,FYN,24%
same,%Inh,GAK,72%
same,%Inh,"GCN2(Kin.Dom.2,S808G)",1%
same,%Inh,GRK1,0%
same,%Inh,GRK2,0%
same,%Inh,GRK3,49%
same,%Inh,GRK4,0%
same,%Inh,GRK7,0%
same,%Inh,GSK3A,0%
same,%Inh,GSK3B; [1],19%
Cc1ccc(NC(=O)c2ccc(Cl)c(Cl)c2)cc1-c1ccc(C(=O)Nc2ccncc2)cc1 [GSK1398460],%Inh,FGFR1,0%
same,%Inh,FGFR2,0%
same,%Inh,FGFR3,14%
same,%Inh,FGFR4,6%
same,%Inh,FGR,26%
same,%Inh,FLT1,70%
same,%Inh,FLT3-autoinhibited,14%
same,%Inh,FLT3,5%
same,%Inh,FLT4,57%
same,%Inh,FRK,82%
same,%Inh,FYN,31%
same,%Inh,GAK,45%
same,%Inh,"GCN2(Kin.Dom.2,S808G)",8%
same,%Inh,GRK1,0%
same,%Inh,GRK2,0%
same,%Inh,GRK3,24%
same,%Inh,GRK4,4%
same,%Inh,GRK7,0%
same,%Inh,GSK3A,6%
same,%Inh,GSK3B; [1],15%
Cc1cc(-c2c(-c3ccc(F)cc3)ncn2CCCN2CCOCC2)nc(N)n1 [SB-222517],%Inh,FGFR1,20%
same,%Inh,FGFR2,0%
same,%Inh,FGFR3,0%
same,%Inh,FGFR4,0%
same,%Inh,FGR,9%
same,%Inh,FLT1,0%
same,%Inh,FLT3-autoinhibited,0%
same,%Inh,FLT3,27%
same,%Inh,FLT4,0%
same,%Inh,FRK,0%
same,%Inh,FYN,0%
same,%Inh,GAK,5%
same,%Inh,"GCN2(Kin.Dom.2,S808G)",0%
same,%Inh,GRK1,31%
same,%Inh,GRK2,0%
same,%Inh,GRK3,4%
same,%Inh,GRK4,20%
same,%Inh,GRK7,0%
same,%Inh,GSK3A,0%
same,%Inh,GSK3B; [1],32%
Cc1ccc(NC(=O)c2cccc(N3CCCCC3)c2)cc1-c1ccc(C(=O)NCC2CC2)cc1 [GSK1917008],%Inh,FGFR1,21%
same,%Inh,FGFR2,20%
same,%Inh,FGFR3,21%
same,%Inh,FGFR4,18%
same,%Inh,FGR,24%
same,%Inh,FLT1,34%
same,%Inh,FLT3-autoinhibited,20%
same,%Inh,FLT3,0%
same,%Inh,FLT4,13%
same,%Inh,FRK,49%
same,%Inh,FYN,15%
same,%Inh,GAK,11%
same,%Inh,"GCN2(Kin.Dom.2,S808G)",15%
same,%Inh,GRK1,3%
same,%Inh,GRK2,6%
same,%Inh,GRK3,27%
same,%Inh,GRK4,10%
same,%Inh,GRK7,0%
same,%Inh,GSK3A,27%
same,%Inh,GSK3B; [1],10%
CS(=O)(=O)c1cccc(CNc2nc(Nc3ccc4c(c3)CCC(=O)N4)ncc2C(F)(F)F)c1,%Inh,FGFR1,63%
same,%Inh,FGFR2,65%
same,%Inh,FGFR3,36%
same,%Inh,FGFR4,32%
same,%Inh,FGR,0%
same,%Inh,FLT1,77%
same,%Inh,FLT3-autoinhibited,54%
same,%Inh,FLT3,99%
same,%Inh,FLT4,89%
same,%Inh,FRK,0%
same,%Inh,FYN,10%
same,%Inh,GAK,16%
same,%Inh,"GCN2(Kin.Dom.2,S808G)",0%
same,%Inh,GRK1,24%
same,%Inh,GRK2,0%
same,%Inh,GRK3,0%
same,%Inh,GRK4,0%
same,%Inh,GRK7,0%
same,%Inh,GSK3A,55%
same,%Inh,GSK3B; [1],0%
CC(=O)Nc1cn2nc(Oc3cccc(NC(=O)c4cccc(C(F)(F)F)c4)c3)ccc2n1,%Inh,FGFR1,0%
same,%Inh,FGFR2,91.4%
same,%Inh,FGFR3,53%
same,%Inh,FGFR4,50%
same,%Inh,FGR,93.1%
same,%Inh,FLT1,98.5%
same,%Inh,FLT3-autoinhibited,0%
same,%Inh,FLT3,97.4%
same,%Inh,FLT4,100%
same,%Inh,FRK,99.9%
same,%Inh,FYN,96.7%
same,%Inh,GAK,0%
same,%Inh,"GCN2(Kin.Dom.2,S808G)",37%
same,%Inh,GRK1,0%
same,%Inh,GRK2,0%
same,%Inh,GRK3,0%
same,%Inh,GRK4,1%
same,%Inh,GRK7,0%
same,%Inh,GSK3A,20%
same,%Inh,GSK3B; [1],0%
